Inconclusive results are not listed. A number with no mark means an inactive call. Calls come from the whole dose curve; as a rule, active = well fitted cell-killing curve with a large enough effect; inconclusive = small, poorly fitted or top-dose-only effect; inactive = flat fitted curve, though single readings scatter.
Assay: qHTS of pediatric cancer cell lines to identify multiple opportunities for drug repurposing: Primary screen for control Hh wild type fibroblast cells (AID 1347106);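 note: a drop in luminescence marks cytotoxicity and a rise apparent proliferation; nearly all actives have a fitted effect of over 55% in size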
Conditions: Hh wild-type fibroblast viability, CellTiter-Glo luminescence, 48 h; series mostly up to 46 µM; activity change, negative = cytotoxic: at the top concentration
In short: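 Viability after 48 h compound treatment at 37C, 500-1,000 cells/well, read as ATP luminescence with CellTiter-Glo. Primary screens used 11-point (MIPE, 0.78 nM-46 µM) or 8-point (NPC, 0.59 nM-46 µM) final concentrations; follow-up screens used 11-point dilutions.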
For `NC(=O)NS(=O)(=O)c1ccc(N)cc1`, the “activity change, negative = cytotoxic” value was -1.29%. With `CCOC(=O)c1cccnc1` the “activity change, negative = cytotoxic” value was 7.6%. In the case of `CCOC(=O)[C@H](CCc1ccccc1)N[C@@H](C)C(=O)N1CCC[C@H]1C(=O)O`, the “activity change, negative = cytotoxic” value is reported as 12.7%. In the case of `CC(C(=O)O)c1ccc2c(c1)Cc1cccnc1O2` (stereo not drawn), the “activity change, negative = cytotoxic” value is reported as 3.74%. With `CCN(CC)CC1CCCCN1CC(=O)N1c2ccccc2C(=O)Nc2cccnc21` (stereo not drawn) the “activity change, negative = cytotoxic” value was 10.1%. For `CC(=O)Nc1ccc(OCCOCCOc2ccc(NC(C)=O)cc2)cc1`, the “activity change, negative = cytotoxic” value was -0.0198%. With `Nc1c2c(nc3c1CCC3)CCCC2` the “activity change, negative = cytotoxic” value was -5.12%. In the case of `C=CCN1C[C@H](C(=O)N(CCCN(C)C)C(=O)NCC)C[C@@H]2c3cccc4[nH]cc(c34)C[C@H]21`, the “activity change, negative = cytotoxic” value is reported as 7.52%. With `Cc1cc(-n2nc3ccc(Cl)cc3n2)c(O)c(C(C)(C)C)c1` the “activity change, negative = cytotoxic” value was -9.13%. For `Nc1ncnc2c1ncn2[C@@H]1O[C@H](COP(=O)(O)O)[C@@H](O)[C@H]1O`, the “activity change, negative = cytotoxic” value was 15%. For `CC(CSC(=O)c1ccccc1)C(=O)N1C[C@@H](Sc2ccccc2)C[C@H]1C(=O)O` (stereo partly drawn), the “activity change, negative = cytotoxic” value was -1.07% [at 16.1 µM]. For `CCCCCCCCCCCCCCCCN`, the “activity change, negative = cytotoxic” value was -8.34%. In the case of `O=C(O)COC(=O)Cc1ccccc1Nc1c(Cl)cccc1Cl`, the “activity change, negative = cytotoxic” value is reported as 11.8%. With `CCCCCCCCCCC(CO)CCCCCCCC` (stereo not drawn) the “activity change, negative = cytotoxic” value was 8.42%. With `CC(C)NC[C@@H](O)COc1ccc(CC(N)=O)cc1` the “activity change, negative = cytotoxic” value was -3.64%. With `CC(=O)N(CC(O)CN(C(C)=O)c1c(I)c(C(=O)NCC(O)CO)c(I)c(C(=O)NCC(O)CO)c1I)c1c(I)c(C(=O)NCC(O)CO)c(I)c(C(=O)NCC(O)CO)c1I` (stereo not drawn) the “activity change, negative = cytotoxic” value was -2.36%. In the case of `C/C=C1\[C@H]2C=C(C)C[C@]1(N)c1ccc(=O)[nH]c1C2`, the “activity change, negative = cytotoxic” value is reported as 5.13%. With `NS(=O)(=O)c1cc(-c2nn[nH]n2)c(NCc2cccs2)cc1Cl` the “activity change, negative = cytotoxic” value was -0.523%.
% is set by controls: 0 for no effect and ±100 for the full control effect.
